Calls of active or inactive are those of the source. How the calls were made is not given here.
Tested on: Ras
Assay: fluorescent GTP concentration effect on GTPase potency – biochemical, four GTPases, bead flow cytometry, mechanism study, profiling panel (AID 743330)
Conditions: bead-based flow cytometry, fluorescent GTP binding to GTPases

Row | Structure (SMILES) | EC50
1 | CC1(C)Cc2c(sc(NC(=S)NC(=O)c3ccc(F)cc3)c2C(=O)O)CO1 | 31 nM (active)
2 | CCC1(C)Cc2c(sc(NC(=S)NC(=O)c3ccccc3)c2C(=O)O)CO1 (configuration not stated) | 5 nM (active)
